PubChem BioAssay (NCATS)
Records with an inconclusive call do not appear. A number with no mark means an inactive call. Activity calls are given as the source filed them. Calls come from the whole dose curve; as a rule, active = well fitted cell-killing curve with a large enough effect; inconclusive = small, poorly fitted or top-dose-only effect, or effect the other way; inactive = flat fitted curve, though single readings scatter.

These compounds were tested on C33A (assay: Primary qHTS to identify gynecologic anti-cancer compounds using libraries of approved drugs and bioactive compounds (AID 1345084; note: nearly all actives have a fitted effect of over 55% in size)). Details: Gynecologic cancer cell panel viability, ATPlite luminescence, 48 h; series mostly up to 57.5 µM; activity change, negative = cytotoxicity: at the top concentration.
Outline: (§1)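 Cytotoxicity screen measuring ATP content by luciferase luminescence. Each compound is applied at five concentrations for 48 h at 37 C with 5% CO2.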
% is set by controls: 0 for no effect and ±100 for the full control effect; potency is the fitted concentration of half-maximal effect.

| SMILES | activity change, negative = cytotoxicity [%] | Potency |
| --- | --- | --- |
| Cc1cccc2c1CC[C@H](CN1CCC(c3c(Cl)cccc3Cl)CC1)C[C@@H]2O | -25 | – |
| Cc1c(C(=O)Nc2ccc(N3C[C@@H](C)O[C@@H](C)C3)nc2)cccc1-c1ccc(OC(F)(F)F)cc1 | -19.2 | – |
| CN(C)CCN(Cc1ccc(Cl)cc1)c1ccccn1 | -3.07 | – |
| Cc1cnc(Nc2cccc(CN3CCOCC3)c2)nc1Nc1cccc(S(=O)(=O)NC(C)(C)C)c1 | -3.66 | – |
| COc1ccc(-c2cc3nccn3c(Nc3ncccc3C(N)=O)n2)cc1OC | -15.4 | – |
| O=C(CO)N1CCC(c2[nH]nc(-c3ccc(Cl)cc3)c2-c2ccncn2)CC1 | 0.126 | – |
| CC1=C(C(=O)Nc2cc3cn[nH]c3cc2F)C(c2ccc(C(F)(F)F)cc2)CC(=O)N1 (configuration not stated) | 5.71 | – |
| COc1nccc(-c2c(-c3ccc(F)cc3)ncn2C2CCC(O)CC2)n1 (configuration not stated) | -5.66 | – |
| CC(C)(O)CC(=O)NCCn1ccc2ncnc(Nc3ccc(Oc4cccc(C(F)(F)F)c4)c(Cl)c3)c21 | -29.2 | – |
| COc1ccc(-c2ccc3ncc4c(c3c2)n(-c2ccc(N3CCNCC3)c(C(F)(F)F)c2)c(=O)n4C)cn1 | – | 11200 nM (active) |

These compounds were tested on CAOV3 in the same assay as above. Details: Gynecologic cancer cell panel viability, ATPlite luminescence, 48 h; series mostly up to 57.5 µM; activity change, negative = cytotoxicity: at the top concentration.
Outline: as §1

| SMILES | activity change, negative = cytotoxicity | Potency |
| --- | --- | --- |
| CN1C(=O)C(Cc2c[nH]c3ccccc23)NC1=S (configuration not stated) | 5.55% [at 25.3 µM] | – |
| Cc1cccc2c1CC[C@H](CN1CCC(c3c(Cl)cccc3Cl)CC1)C[C@@H]2O | -39.2% | – |
| Cc1c(C(=O)Nc2ccc(N3C[C@@H](C)O[C@@H](C)C3)nc2)cccc1-c1ccc(OC(F)(F)F)cc1 | 6.91% | – |
| CN(C)CCN(Cc1ccc(Cl)cc1)c1ccccn1 | 1.54% | – |
| COc1ccc(-c2cc3nccn3c(Nc3ncccc3C(N)=O)n2)cc1OC | -27% | – |
| O=C(CO)N1CCC(c2[nH]nc(-c3ccc(Cl)cc3)c2-c2ccncn2)CC1 | 28.2% | – |
| CC1=C(C(=O)Nc2cc3cn[nH]c3cc2F)C(c2ccc(C(F)(F)F)cc2)CC(=O)N1 (configuration not stated) | 18.6% | – |
| CC(C)(C)c1nc(-c2cccc(NS(=O)(=O)c3c(F)cccc3F)c2F)c(-c2ccnc(N)n2)s1 | 31.2% | – |
| COc1nccc(-c2c(-c3ccc(F)cc3)ncn2C2CCC(O)CC2)n1 (configuration not stated) | -0.891% | – |
| Nc1ccc(-c2ccc3ncc4ccc(=O)n(-c5cccc(C(F)(F)F)c5)c4c3c2)cn1 | – | 631 nM (active) |
| COc1ccc(-c2ccc3ncc4c(c3c2)n(-c2ccc(N3CCNCC3)c(C(F)(F)F)c2)c(=O)n4C)cn1 | – | 2510 nM (active) |

Each compound was assayed on CASKI in the same assay as above. Details: Gynecologic cancer cell panel viability, ATPlite luminescence, 48 h; series mostly up to 57.5 µM; activity change, negative = cytotoxicity: at the top concentration.
Outline: as §1

| SMILES | Potency | activity change, negative = cytotoxicity |
| --- | --- | --- |
| Nc1ncnc2c1c(-c1cccc(OCc3ccccc3)c1)cn2C1CC(CN2CCC2)C1 (configuration not stated) | 28200 nM (active) | – |
| CN1C(=O)C(Cc2c[nH]c3ccccc23)NC1=S (configuration not stated) | – | -3.14% [at 25.3 µM] |
| Cc1cccc2c1CC[C@H](CN1CCC(c3c(Cl)cccc3Cl)CC1)C[C@@H]2O | – | -17.3% |
| Cc1c(C(=O)Nc2ccc(N3C[C@@H](C)O[C@@H](C)C3)nc2)cccc1-c1ccc(OC(F)(F)F)cc1 | – | 13.7% |
| CN(C)CCN(Cc1ccc(Cl)cc1)c1ccccn1 | – | 2.14% |
| CC1=C[C@@H]2[C@@H]([C@@H](O)C[C@@]3(C)[C@H]2C[C@@H](C)[C@]3(O)C(=O)CO)[C@@]2(C)Cc3cnn(-c4ccccc4)c3C=C12 | – | -11.7% |
| COc1ccc(-c2cc3nccn3c(Nc3ncccc3C(N)=O)n2)cc1OC | – | -13.9% |
| O=C(CO)N1CCC(c2[nH]nc(-c3ccc(Cl)cc3)c2-c2ccncn2)CC1 | – | -6.48% |
| CC1=C(C(=O)Nc2cc3cn[nH]c3cc2F)C(c2ccc(C(F)(F)F)cc2)CC(=O)N1 (configuration not stated) | – | -3.79% |
| CC(C)(C)c1nc(-c2cccc(NS(=O)(=O)c3c(F)cccc3F)c2F)c(-c2ccnc(N)n2)s1 | – | 16.5% |
| COc1nccc(-c2c(-c3ccc(F)cc3)ncn2C2CCC(O)CC2)n1 (configuration not stated) | – | 2.52% |
| Nc1ccc(-c2ccc3ncc4ccc(=O)n(-c5cccc(C(F)(F)F)c5)c4c3c2)cn1 | 1000 nM (active) | – |
| CN1c2ccccc2C(=O)N2CCc3c([nH]c4ccccc34)C21 (configuration not stated) | 7080 nM (active) | – |
| COc1ccc(-c2ccc3ncc4c(c3c2)n(-c2ccc(N3CCNCC3)c(C(F)(F)F)c2)c(=O)n4C)cn1 | 794 nM (active) | – |

The compounds below were run on Es-2 in the same assay as above. Details: Gynecologic cancer cell panel viability, ATPlite luminescence, 48 h; series mostly up to 57.5 µM; activity change, negative = cytotoxicity: at the top concentration.
Outline: as §1

| SMILES | activity change, negative = cytotoxicity | Potency |
| --- | --- | --- |
| CN1C(=O)C(Cc2c[nH]c3ccccc23)NC1=S (configuration not stated) | -0.178% [at 25.3 µM] | – |
| Cc1cccc2c1CC[C@H](CN1CCC(c3c(Cl)cccc3Cl)CC1)C[C@@H]2O | -23.6% | – |
| Cc1c(C(=O)Nc2ccc(N3C[C@@H](C)O[C@@H](C)C3)nc2)cccc1-c1ccc(OC(F)(F)F)cc1 | -5.61% | – |
| CN(C)CCN(Cc1ccc(Cl)cc1)c1ccccn1 | 7.29% | – |
| Cc1cnc(Nc2cccc(CN3CCOCC3)c2)nc1Nc1cccc(S(=O)(=O)NC(C)(C)C)c1 | 5.25% | – |
| COc1ccc(-c2cc3nccn3c(Nc3ncccc3C(N)=O)n2)cc1OC | -28.7% | – |
| O=C(CO)N1CCC(c2[nH]nc(-c3ccc(Cl)cc3)c2-c2ccncn2)CC1 | -7.06% | – |
| CC1=C(C(=O)Nc2cc3cn[nH]c3cc2F)C(c2ccc(C(F)(F)F)cc2)CC(=O)N1 (configuration not stated) | 6.24% | – |
| COc1nccc(-c2c(-c3ccc(F)cc3)ncn2C2CCC(O)CC2)n1 (configuration not stated) | -5.73% | – |
| Nc1ccc(-c2ccc3ncc4ccc(=O)n(-c5cccc(C(F)(F)F)c5)c4c3c2)cn1 | – | 316 nM (active) |
| CC(C)(O)CC(=O)NCCn1ccc2ncnc(Nc3ccc(Oc4cccc(C(F)(F)F)c4)c(Cl)c3)c21 | -1.75% | – |
| CN1c2ccccc2C(=O)N2CCc3c([nH]c4ccccc34)C21 (configuration not stated) | – | 14100 nM (active) |
